# According to PubChem BioAssay AID738 (SRMLSC, 2007):
# In all, about 98,000 compounds went through this assay and about 4,900 (5%) were called active. The list comes from a sample in which actives are over-represented; it also holds similar structures and randomly drawn compounds. Values without a mark were called inactive. Cut-off read from the data, not from the text of the source: active = inhibition above about 30%; inactive = the rest.
# Experiment: growth inhibition of yeast control strain, primary screen, counter-screen for post-Golgi transport modulator project (AID 738)
# Settings: efflux-deficient yeast background strain, growth absorbance A615, 16 h; at 10 µM; hits give high values
row,Structure (SMILES),inhibition
1,Cc1ccc2cc(CCNC(=O)c3c(-c4ccccc4Cl)noc3C)c(=O)[nH]c2c1,9.09%
2,O=C(Nc1ccc2ccccc2c1)Nc1ccc2snnc2c1,67.9% (active)
3,CC(C)=CC(=O)Nc1nnc(-c2ccc(F)cc2)s1,-0.29%
4,O=C(COc1ccc2c(C(F)(F)F)cc(=O)oc2c1)Nc1ccc2c(c1)OCCO2,3.57%
5,CN(C)c1ccc(NC(=S)N(CCc2ccccc2)C2CC(=O)N(c3c(Cl)cccc3Cl)C2=O)cc1 (centres undefined),5.66%
6,N/C(=N\OC(=O)CCc1ccccc1)c1ccc(Cl)cc1,16.6%
7,Cc1ccc(Oc2ccc3c(c2)C(=O)N(c2cccc4cccnc24)C3=O)cc1,9.43%
8,CC(Oc1ccc(F)cc1F)C(=O)/C=C/N(C)C (centres undefined),-1.04%
9,CCOC(=O)N1CCN(C(c2cccnc2)c2ccc3cccnc3c2O)CC1 (centres undefined),1.65%
10,CC1CN(c2nc(-c3ccccc3)nnc2-c2ccccc2)CC(C)O1 (centres undefined),31.6% (active)
11,O=C(CSc1nnc(-c2cccs2)n1-c1ccccc1)N1CCN(C(=O)c2ccco2)CC1,37.9% (active)
12,O=c1cc(CSc2ccccn2)nc(N2CCN(c3ccccc3)CC2)[nH]1,8.73%
13,CC1CC2=C(CC1/C=N/NC(N)=S)C(C)(C)CCC2 (centres undefined),90.2% (active)
14,CSc1ccc(C#N)cc1NC(=O)c1cccc(Cl)c1,15.8%
15,CSc1nc2ccccc2cc1/C=C(\C#N)c1ccc(Cl)cc1Cl,24.2%
16,O=C(CSc1nc2ncccc2[nH]1)Nc1ccc2c(c1)OCCO2,0.61%
17,O=C(NC12CC3CC(CC(C3)C1)C2)N1CCCC(CO)C1 (centres undefined),7.31%
18,CCNCc1cc2cc(C)ccc2[nH]c1=O,-2.22%
19,FC(F)(F)c1cc(-c2ccco2)nc(NCc2ccc(Cl)cc2)n1,25.8%
20,COC(=O)CNC(=O)c1ccccc1F,4.83%

row,Structure (SMILES),inhibition
1,C=CCn1c(SCC(=O)NCc2ccccc2)nnc1-c1cc(Br)ccc1O,1.48%
2,CCC(=O)NC(NCC1CCCO1)C(Cl)(Cl)Cl (centres undefined),-2.21%
3,Cc1ccccc1NC(=O)c1ccccc1NS(=O)(=O)c1cccc2cccnc12,8.21%
4,COc1ccc2c(c1)OC(O)(C(F)(F)C(F)F)CC2=O (centres undefined),34.1% (active)
5,CCOc1cc(C(=O)Nc2ncccn2)cc(OCC)c1OCC,-2.73%
6,CCOC(=O)C1Cn2c(nc3c(c2=O)C(C)(CC)Cc2ccccc2-3)S1 (centres undefined),39.9% (active)
7,CC(C)n1c(C(O)c2ccccc2)nc2ccccc21 (centres undefined),1.26%
8,Cc1nc2cc(NC(=O)NCc3ccccc3)ccc2o1,12.9%
9,CCOc1ccc2nc(N3CCCN(C(=O)Nc4ccccc4C)CC3)c(C#N)cc2c1,56.8% (active)
10,C=CCOc1cccc(CNn2cn[nH]c2=S)c1,5.3%
11,NC(=O)N1CCCC1C(=O)Nc1ccc(Cl)c(Cl)c1 (centres undefined),-1.15%
12,O=S(=O)(N/N=C\c1cccn1-c1ccccc1)c1ccc2ccccc2c1,16.6%
13,Clc1ccc(Nc2nc(-c3cccs3)cs2)nc1,45.4% (active)
14,CC(CNC(=O)c1ccc(Br)o1)NC(=O)c1ccc(Br)o1 (centres undefined),18.5%
15,Cc1ccc(CNC(=O)COc2ccc(S(=O)(=O)NC(C)C)cc2)cc1,36.6% (active)
16,COc1ccc(C(=O)NC(=S)NNC(=O)CCc2ccccc2)cc1,31.5% (active)
17,COC(=O)Nc1c(C)n(C)n(-c2ccccc2)c1=O,6.08%
18,CCN(CC)CC(=O)c1c[nH]c2ccc(OC)cc12,15.9%
19,O=C(Nc1ccc(Cl)cn1)Nc1cccs1,19.8%
20,O=C(Nc1cccn(Cc2c(Cl)cccc2Cl)c1=O)c1ccc(Cl)cc1,-8.03%

row,Structure (SMILES),inhibition
1,Cc1cc2cc3c(N)[nH]nc3nc2cc1C,8.93%
2,CCN(CC)S(=O)(=O)c1ccc2nc(COC(=O)c3n[nH]c4ccccc34)[nH]c2c1,7.74%
3,CC(C)c1cc(C(N)=O)c(NC(=O)c2cccc(COc3ccc(Br)cc3)c2)s1,15.8%
4,Cc1noc(C)c1C(=O)N(CC(=O)NC1CCCC1)Cc1ccccc1F,2.95%
5,Cc1ccc(OC(=O)c2ccccc2C(=O)OCC(F)(F)C(F)F)cc1,5.33%
6,CCCN(CCC)C(=O)C1c2ccccc2Oc2ccccc21,31.5% (active)
7,COc1ccccc1-c1cc(C(=O)N2CCCCC2)no1,13.9%
8,CCC(c1nnnn1C1CCCC1)N1CCN(C(=O)c2ccco2)CC1 (centres undefined),12.4%
9,Cc1ccc(NC(=O)N2CCC(O)(c3cccnc3)CC2)cc1,-0.9%
10,Cc1ccc(SCc2cc(=O)[nH]c(N3CCCCC3)n2)cc1,7.96%
11,COc1cc(CNCc2cccs2)cc(Br)c1OC,-5.39%
12,CC(C)N(c1ccccc1)c1ncnc(NCCC(=O)O)c1[N+](=O)[O-],5.97%
13,Cc1cc(C)c2nc(NC(=O)c3ccc4c(c3)OCO4)sc2c1,21.3%
14,C=CCNc1cnn(-c2ccc(C)cc2)c(=O)c1Cl,8.21%
15,Cc1cc(/C=C2/SC(=O)N(CC(=O)OC(C)C)C2=O)c(C)n1C,-3.79%
16,COc1ccc(C(=O)CN(C(=O)c2ccc(Cl)cc2)N2C(=O)c3ccccc3C2=O)cc1,-4.1%
17,CCOc1ccc(NC(=O)CCS(=O)(=O)c2cccc3nsnc23)cc1,32.5% (active)
18,COC(=O)c1sc2ncccc2c1OCc1ccc(Cl)cc1Cl,11.1%
19,CNC(=O)CSc1nnnn1-c1ccc(C)cc1C,24.1%
